# Where a name gives a salt, the structure may show the parent alone.
# System: thyroid hormone receptor (endogenous TRα and TRβ)
# Design: species or system GH3-TRE-Luc (rat pituitary); GH3-TRE-Luc luciferase reporter, antagonist mode against 1 nM T3, loss of signal, qHTS
# Conditions: read-out: Average AC50 (uM) GH3-TRE-Antag, antagonist mode, 1 nM T3, no GH3 cytotoxicity hit, Average AC50 (uM) GH3-TRE-Antag, 24 h
row,Structure (SMILES),AC50 [µM]
1,CCCCCCCCn1cc[n+](C)c1 [1-Methyl-3-octylimidazolium hexafluorophosphate],33
2,CCCCCCCCCCCCOS(=O)(=O)O [Sodium dodecyl sulfate],> 50
3,CCCCCCCCn1cc[n+](C)c1 [1-Methyl-3-octylimidazolium chloride],28.9
